According to PubChem BioAssay AID1117294 (Broad Institute, 2014):
A number with no mark means an inactive call.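 The calls were made as follows: active = Lowers HeLa cell ATP signal, with fitted half-maximal potency at most twice the top tested dose in every run; inconclusive = runs disagree, or fits flat mid-range or poor; inactive = every run inactive, including signal rising.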

Assay: cervical carcinoma cell viability loss – CellTiter-Glo luminescence, dry powder, set 3, cytotoxicity control, dose response (AID 1117294)
Conditions: HeLa viability, ATP luminescence (CellTiter-Glo), 72 h; at 0.05 µM
Compound `COc1ccc(C(=O)O)cc1S(=O)(=O)Nc1cc(C(F)(F)F)ccc1N1CCN(C(C)=O)CC1` has a max activity of -16.6%. `COc1ccc(C2=NN(c3ccc(C(=O)O)cc3)C(c3ccc(OC)c(OC)c3)C2)cc1` (stereo not drawn) showed a max activity of -16.2%. Work on `COc1ccc(C(=O)O)cc1S(=O)(=O)Nc1ccc(N2CCCCC2)cc1C(F)(F)F` yielded a max activity of -17%.
